{
  "source": "the OligoGym collection",
  "data": [
    {"biological_target": "MAGOHB", "test": "pooled miR-30 sensor sort-seq; sequence = guide strand", "conditions": "shRNA", "values": [
      {"sequence": "TTACATCAATAAGAGAACCTAT", "sensor-assay potency score (higher = more potent)": -0.7},
      {"sequence": "TTCTTTTGTAATTTCACTGTCA", "sensor-assay potency score (higher = more potent)": 0.267},
      {"sequence": "TTCGAACTCCAGAAACTCGTGC", "sensor-assay potency score (higher = more potent)": 0.282}
    ]},
    {"biological_target": "MAGOH", "test": "pooled miR-30 sensor sort-seq; sequence = guide strand", "conditions": "shRNA", "values": [
      {"sequence": "TTGATTGACATCAATAAGGGAA", "sensor-assay potency score (higher = more potent)": 0.101},
      {"sequence": "TAATAAAATACTCGTAAGCCTT", "sensor-assay potency score (higher = more potent)": -0.986},
      {"sequence": "TTTTCTGATCATGACATCATTC", "sensor-assay potency score (higher = more potent)": -1.16},
      {"sequence": "TAAGCCTTCTGGATCCTTGGAT", "sensor-assay potency score (higher = more potent)": 0.401},
      {"sequence": "TTAACTTCCCGTCCGGTCGAAA", "sensor-assay potency score (higher = more potent)": -1.06},
      {"sequence": "TTGGCATATCTTAACTTCCCGT", "sensor-assay potency score (higher = more potent)": -0.899},
      {"sequence": "TCAAACTCCAGGAACTCGTGGC", "sensor-assay potency score (higher = more potent)": 0.562},
      {"sequence": "TTCTTGTAATTGCTGTTGTTGG", "sensor-assay potency score (higher = more potent)": -1.26},
      {"sequence": "ATATCTTAACTTCCCGTCCGGT", "sensor-assay potency score (higher = more potent)": -0.615},
      {"sequence": "TATCTTAACTTCCCGTCCGGTC", "sensor-assay potency score (higher = more potent)": -1.04},
      {"sequence": "TCTGATCATGACATCATTCTTG", "sensor-assay potency score (higher = more potent)": 0.0716},
      {"sequence": "TCCAATAAGACTGAAGACCAAA", "sensor-assay potency score (higher = more potent)": -1.96}
    ]},
    {"biological_target": "MALL", "test": "pooled miR-30 sensor sort-seq; sequence = guide strand", "conditions": "shRNA", "values": [
      {"sequence": "TCTTTTGTAAAATCCAAACAAG", "sensor-assay potency score (higher = more potent)": -1.37},
      {"sequence": "TTGTAAAATCCAAACAAGTAAG", "sensor-assay potency score (higher = more potent)": -1.62},
      {"sequence": "TAATGTAGTAAATTCTTGGGTC", "sensor-assay potency score (higher = more potent)": 0.801},
      {"sequence": "TACAGGATGCCAGTGGTCCCGT", "sensor-assay potency score (higher = more potent)": -0.996},
      {"sequence": "AATTAATGTAGTAAATTCTTGG", "sensor-assay potency score (higher = more potent)": -0.359},
      {"sequence": "TTCTCAGAAACAATCGTGGCAT", "sensor-assay potency score (higher = more potent)": 0.00713},
      {"sequence": "AAACAAGTAAGACAACAGGAAC", "sensor-assay potency score (higher = more potent)": -1.63},
      {"sequence": "TAAATGTCCAAACAAAGTGTGG", "sensor-assay potency score (higher = more potent)": -1.11},
      {"sequence": "AGTTTCTCAGAAACAATCGTGG", "sensor-assay potency score (higher = more potent)": -1.29},
      {"sequence": "TAAGACAACAGGAACATCAAGG", "sensor-assay potency score (higher = more potent)": -0.729},
      {"sequence": "TTTCTCAGAAACAATCGTGGCA", "sensor-assay potency score (higher = more potent)": 0.81},
      {"sequence": "TTAATGTAGTAAATTCTTGGGT", "sensor-assay potency score (higher = more potent)": -0.194}
    ]},
    {"biological_target": "MAMSTR", "test": "pooled miR-30 sensor sort-seq; sequence = guide strand", "conditions": "shRNA", "values": [
      {"sequence": "TTGACCGAGCCCTGACGCCGGG", "sensor-assay potency score (higher = more potent)": -1.2},
      {"sequence": "TTCCTGCAGCTCCTCCTCCAGA", "sensor-assay potency score (higher = more potent)": -1.58},
      {"sequence": "TCGGCTTGGGGGTCTGCCCTGG", "sensor-assay potency score (higher = more potent)": -0.566},
      {"sequence": "TGCTGCGCTGGGCTTGACCGAG", "sensor-assay potency score (higher = more potent)": -1.43},
      {"sequence": "TTGTCTCCGATCCTGTGTCTGC", "sensor-assay potency score (higher = more potent)": -0.79},
      {"sequence": "TCTGAAGTTCCAACTTGTGTGG", "sensor-assay potency score (higher = more potent)": -0.0798},
      {"sequence": "TTAGGAAGCAACTGCGCCCTCC", "sensor-assay potency score (higher = more potent)": -0.483},
      {"sequence": "TGGAGTCAGATAAGTCAGCGGA", "sensor-assay potency score (higher = more potent)": -0.63},
      {"sequence": "TGAAGTTCCAACTTGTGTGGGG", "sensor-assay potency score (higher = more potent)": 0.878},
      {"sequence": "TGCTGGAGTCAGATAAGTCAGC", "sensor-assay potency score (higher = more potent)": -1.36},
      {"sequence": "TAGACTTGGTCCCCGACACTGG", "sensor-assay potency score (higher = more potent)": -0.651},
      {"sequence": "TCCAGAGTCAGAGCCGCTGAGC", "sensor-assay potency score (higher = more potent)": -2}
    ]}
  ]
}
